From PubChem
mHTT-CaM PPI inh – mHTT-calmodulin interaction abrogation | AID 1671202 | AlphaScreen His-mHTT/GST-CaM binding, luminescence | 3.6% of 190,000 active | P42858 | inhibition, % at 15 µM;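 also: 0% = both proteins with DMSO and 100% = one protein alone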
Pf apPOL inh – Pf-apPOL DNA polymerase inhibition; Recombinant Pf-apPOL, molecular beacon fluorescence, 1.5 h; inhibition, % at 10 µM; 0.25% of 210,000 active
The depositor's hits bear a star; i = inactive; x = not tested or not shown; ! = a repeat was not active. Shown is part of a subset that was picked to be rich in hits. Rule as the data show it: active = inhibition above about 50%; inactive = the rest.

SMILES	mHTT-CaM PPI inh	Pf apPOL inh
CS(=O)(=O)N(Cc1ccccc1Cl)c1ccc(C(=O)N2CCc3ccccc3C2)cc1	97.8*	-1.3
CS(=O)(=O)c1ccc2nc(NC(=O)CCc3ccccc3)sc2c1	15.0	1.3
CSc1cccc(NC(=O)N2CCc3nc[nH]c3C2)c1	-2.2	0.5
Cn1nc(C(=O)NCc2ccc(Cl)cc2)c2c1CCN(C(=O)C1CCCCC1)C2	93.1*	-1.1
COc1cccc(NC(=O)CSc2nc3n[nH]c(C)c3c(=N)n2-c2ccc(C)cc2)c1	57.0*	0.2
CCN1C(=O)Cc2ccccc2C1C(=O)N1CCN(c2cccc(Cl)c2)CC1 (centres undefined)	5.1	2.8
COc1cc(OC)c(OC)cc1CNc1ccc([N+](=O)[O-])cc1C	4.5	-10.0
Cc1cccc(N=Cc2cc(Cl)cc(Cl)c2O)c1C	x	6.4
Clc1ccc2sc(N3CCCC3)nc2c1	x	-11.6
c1cncc(-c2noc(COC3CCN(Cc4ccco4)CC3)n2)c1	-4.8	0.7
Cn1nccc1C(=O)N1CCCC1c1ccc(F)cc1 (centres undefined)	-8.8	1.9
COc1cc(CN2CCCCCCC2)cc([N+](=O)[O-])c1O	5.3	-6.3
CCOc1cccc(C2CC(c3ccc(C)cc3)=NC3(CCN(CC)CC3)N2)c1O (centres undefined)	7.1	-4.6
Cc1nc2nc(SCC(=O)NCc3ccccc3)nn2c(C)c1Cc1ccccc1	31.0	-12.6
O=C(c1ccc(F)cc1)N1CCC(n2c(-c3ccco3)nc3cccnc32)C1 (centres undefined)	8.9	-2.2
O=C(NCc1cccs1)C(=O)Nc1c2c(nn1-c1cccc(Cl)c1)CSC2	69.3*	-4.9
CC(C)(C)C1CC=C2C(C#N)=C(N)C(C#N)(C#N)C(CCc3ccccc3)C2C1 (centres undefined)	65.0*	-11.9
C=C(C)Cn1c(N(C)Cc2ccccc2)nc2c1c(=O)[nH]c(=O)n2C	1.0	0.2
Cc1ccccc1NC(=O)c1ccc(C(=O)Nc2ccccc2C)cc1	-4.8	61.4*
COc1cccc2ccc(C3C(=O)c4ccccc4C3=O)nc12	2.0	-3.8
Cc1cccc(N(C)C(=O)CN2C(=O)NC3(CCC(C(C)(C)C)CC3)C2=O)c1 (centres undefined)	0.7	-4.9
O=C(NCc1ccccn1)C1CCc2sc(C(=O)N3CCCCC3)cc2C1 (centres undefined)	3.3	-8.1
O=C1[C@H]2CCC=C[C@H]2[C@H](c2ccccc2Br)N1Cc1ccccc1	45.8	7.8
c1csc(C2=NN3C(C2)c2ccccc2OC32CCCC2)c1 (centres undefined)	56.0*	-0.7
CCCCC[C@@H](C)N1C[C@@H](COCc2ccccc2)Oc2cc(N3CC[C@@H](N(C)C)C3)ccc2S1(=O)=O	100.2*	-7.1
SMILES	mHTT-CaM PPI inh	Pf apPOL inh
COc1ccccc1CC(=O)N1CCCn2nc(-c3ccc(Cl)cc3)cc2C1	70.7*	-2.2
O=C(Nc1cccc(-c2ccc3nnc(-c4cccnc4)n3n2)c1)c1ccc(F)cc1F	79.5*	-2.9
O=C1C(=O)N(C(c2ccccc2)c2ccccc2)c2ccccc21	92.4*	-0.4
COc1ccc2[nH]cc(CCNC(=O)c3ccc(Cl)cc3)c2c1	13.5	2.3
COc1ccc(C)cc1NC(=O)Cn1ccc2c(=O)[nH]ccc21	38.8	72.9*
CC(C)N1C(=O)/C(=C\c2nc3ccccc3c(=O)n2-c2ccc([N+](=O)[O-])cc2)c2ccccc21	61.0*	-6.2
Cc1nc(C)c(-c2csc(Nc3ccc(N)cc3)n2)s1	86.6*	-22.8
O=C1C(=Cc2cc(Br)cc3c2OCOC3)Oc2cc(OC(=O)C3CC3)ccc21	9.8	-11.6
COCCCNC(=O)C1CCN(c2ncccc2-c2nc(-c3cccc(F)c3)no2)CC1	-3.7	-3.5
CN(C)c1ccc(CN2CCc3nc(Nc4ccc5c(c4)OCCO5)ncc3C2)cc1	38.7	-0.8
O=C(NCc1ccc(F)cc1F)c1nnn(-c2ccc(F)cc2)c1-c1ccncc1	-4.8	-0.4
Cn1c(C(=O)N2CCCCC2)cc2c1CCN(Cc1cccc(F)c1)C2	32.7	-6.0
COc1ccc(-c2nc3ccc(C)cn3c2NC(=O)C(Cl)Cl)cc1OC	52.2*	33.2
COc1ccc(C(=O)C=Cc2ccc(OC)c(OC)c2)c(O)c1	50.1*	-3.1
O=C(NCc1cccc(Cl)c1)c1ccc2ncnc(N3CCOCC3)c2c1	37.3	0.2
COC(=O)c1ccc(-c2csc(NC(=O)c3cc(C)no3)n2)cc1	-6.1	-0.9
Cc1ccc(C2CC(c3ccco3)=Nc3ccccc3S2)cc1 (centres undefined)	64.0*	-0.4
CC(C)(C)N=C1Nc2ncccc2NC12CCCN(C(=O)Cc1cccnc1)C2 (centres undefined)	4.6	-3.4
Cc1oc2ccc(OCc3ccccc3)cc2c1C(=O)O	-5.0	-0.5
CCCc1nnsc1C(=O)Nc1cccc2ccc(OC)nc12	-13.9	-1.7
O=C1CNC(=S)N1CCc1c[nH]c2ccccc12	x	12.3
CCCC12CN3CC(C)(CN(C1)C3c1ccc(Br)cc1)C2=O (centres undefined)	0.0	5.4
CSc1[nH]c(=O)c([N+](=O)[O-])cc1C#N	-1.0	x
COc1ccc(OC)c(NC(=O)c2c(NCc3ccncc3)sc3c2CCC(C)C3)c1 (centres undefined)	72.0*	-17.8
Cc1ccc(C)c(NC(=O)CN2CCc3ccccc3C2C(=O)N2CCC(C)CC2)c1 (centres undefined)	12.1	-6.2
SMILES	mHTT-CaM PPI inh	Pf apPOL inh
CC1CCCC(Nc2ccc(N3C(=O)CCC3=O)cc2[N+](=O)[O-])C1C (centres undefined)	42.0	-15.7
O=C(NCC(c1cccs1)S(=O)(=O)c1ccccc1)Oc1ccccc1 (centres undefined)	1.7	1.6
COc1ccc(-c2csc(/C(C#N)=C/c3ccc(OC)o3)n2)cc1	69.0*	-0.8
COc1ccccc1CC(=O)Nc1ccc(OC)c(OC)c1	0.0	-8.7
CCCc1cc(=O)n(-c2ccc([N+](=O)[O-])cc2)[nH]1	51.8*	-1.3
O=C(Cc1csc(SCC(=O)c2cccs2)n1)NCCc1c[nH]c2ccccc12	30.2	-8.4
CC(C)(C)n1nc2c(c1NC(=O)c1ccc([N+](=O)[O-])cc1)CSC2	66.0*	3.8
Cc1cc(C)n(-c2ccc(C(=O)NC3CCCCC3)cn2)n1	-4.1	-3.4
COc1cc([N+](=O)[O-])cc2c1NC(c1cccc(Cl)c1Cl)C1CC=CC21 (centres undefined)	16.0	6.7
COc1cc(C(=O)N2CCC(C(=O)Nc3ccc4c(c3)OCO4)CC2)cc(OC)c1OC	9.6	1.3
O=C(c1cccc(Cl)c1)N1N=C(c2ccc(Cl)cc2)CC1(O)C(F)(F)F (centres undefined)	-4.0	-2.0
COC(=O)c1cnc2nc(C)ccc2c1Nc1ccccc1	-2.9	-7.6
N#CC1(C#N)C2CCCCC23OC(=N)C1(C#N)C(c1cccc(F)c1)O3 (centres undefined)	-4.0	-1.9
O=C(/C=C/c1ccccc1)O/N=C1\CCCc2oc3c(c21)CCCC3	i	-4.7
COc1cc(NS(=O)(=O)c2ccccc2)c2ncccc2c1	41.8	-2.4
O=C(Nc1ccccc1[N+](=O)[O-])c1ccc(Br)c(S(=O)(=O)Nc2ccccc2)c1	23.1	5.5
O=C(Nc1ccccn1)c1c(O)c2cccc3c2n(c1=O)CCC3	8.0	-0.4
